DRD3 agonist = qHTS of D3 Dopamine Receptor Agonist: qHTS; AID 652048, 2013; hit rate 0.58% among 410,000; D(3) dopamine receptor (Homo sapiens), P35462; max activation, %; D3R DiscoveRx beta-arrestin cells, luminescence, 90 min; in the data active = max activation above about 30%; note: 0% is about no effect
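Agonist mode: compounds and dopamine controls were applied to plated cells for 90 min at 37 degrees C after an overnight attachment at 1500 cells/well. Luminescent read-out followed 30 - 60 minutes at room temperature with DiscoveRx detection reagent.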
ClpP mod = qHTS Assay for Activators of ClpP | hit rate 1.9% among 340,000 | Potency, µM (series often up to 57.5 µM), without a hit: at the highest dose activity change, negative = active | purified B. subtilis ClpP, FRET peptide cleavage, 20 min | AID 651965, 2013 | ATP-dependent Clp protease proteolytic subunit (Bacillus subtilis (strain 168)), P80244; active = well fitted falling curve with a large enough effect; inconclusive = small, poorly fitted or top-dose-only effect; inactive = no such curve, though single readings can be large or run the other way; note: potency is the fitted concentration of half-maximal effect; the source files actives as falling curves though it sought activators and does not explain the sign; nearly all actives have a fitted effect of over 65% in size
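Buffer: 100 mM Tris/HCl pH8, 100 mM KCl, 0.05% low protease BSA, 2.5% glycerol, 0.01% Tween-20. ClpP 10 microg/mL final; 20 min RT; delta FRET normalized to ADEP and DMSO controls.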
D3 antag = qHTS of D3 Dopamine Receptor Antagonist: qHTS; max response, negative = inhibition, %; hit rate 2.5% among 360,000; AID 652054, 2013; D3R cells, DiscoveRx beta-arrestin luminescence, antagonist mode; stronger effect = lower value; D(3) dopamine receptor (Homo sapiens), P35462; in the data active = max response below about -50%; inconclusive = no clear call, values can overlap the other calls; note: % is set by controls: 0 for no effect and ±100 for the full control effect
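Cells plated overnight at 1500 cells/well, then exposed to library compounds with dopamine controls for 90 minutes at 37 degrees C. DiscoveRx reagent added for 30–60 minutes at room temperature; luminescence read, quantitative HTS format.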
GLP1R cytotox = qHTS of GLP-1 Receptor Inverse Agonists: Cytotox Screen | hit rate 0.13% among 410,000 | HEK293 cAMP-luciferase reporter cells, luminescence, 24 h | Potency, µM (top dose mostly 38.3 µM), inactives show top-dose activity change, negative = inhibition, most hits filed as inhibitors;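 note: loss of luciferase light is scored as toxicity; potency is the fitted concentration of half-maximal effect; % is set by controls: 0 for no effect and ±100 for the full control effect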
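Seeding density was 200 cells/uL; after overnight-length (12 h) culture, 23 nL compounds went on for 24 h at 37 °C. Readout used a luciferase detection reagent, luminescence taken after 12 min at room temperature.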
GLP-1R inv ag = qHTS of GLP-1 Receptor Inverse Agonists (Inhibition Mode). Potency, µM (series often up to 38.3 µM), for the others: top-dose activity change, negative = inhibition, hits mostly inhibitors. Glucagon-like peptide 1 receptor (Homo sapiens), P43220. hit rate 1.6% among 410,000. HEK293 GLP-1R CRE-luciferase, luminescence, 24 h; GLP-1R form is constitutively active. AID 624417, 2012; note: potency is the fitted concentration of half-maximal effect; % is set by controls: 0 for no effect and ±100 for the full control effect; nearly all actives have a fitted effect of over 55% in size
Target sequence (P43220 whole entry, looked up): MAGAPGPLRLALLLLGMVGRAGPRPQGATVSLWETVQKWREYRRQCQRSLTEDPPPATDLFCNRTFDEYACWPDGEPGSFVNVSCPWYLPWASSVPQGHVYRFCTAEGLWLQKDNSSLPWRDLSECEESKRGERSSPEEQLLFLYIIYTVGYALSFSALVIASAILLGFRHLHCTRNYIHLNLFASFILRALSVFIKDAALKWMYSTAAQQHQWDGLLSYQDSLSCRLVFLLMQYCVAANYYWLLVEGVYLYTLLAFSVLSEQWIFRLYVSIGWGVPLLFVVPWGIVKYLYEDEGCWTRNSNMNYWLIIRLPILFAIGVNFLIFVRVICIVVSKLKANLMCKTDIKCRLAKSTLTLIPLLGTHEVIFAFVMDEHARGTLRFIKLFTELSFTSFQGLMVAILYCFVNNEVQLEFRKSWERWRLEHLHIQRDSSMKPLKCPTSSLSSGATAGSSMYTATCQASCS
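Stable HEK293 clone (constitutively active GLP-1R + cAMP-response luciferase); 200 cells/uL plated, 12 h pre-culture, compound 24 hr, 37 deg C/5% CO2; detection reagent 12 min RT; luminescence.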
GLP1R ag = qHTS of GLP-1 Receptor Agonists; hit rate 0.007% among 380,000; HEK293 GLP-1R CRE-luciferase, luminescence, 4-6 h; cells express a hypersensitive GLP-1R form; AID 624172, 2012; Potency, µM (titrated, usually from 45.6 µM), inactives show top-dose activation, usual class: activators; note: potency is the fitted concentration of half-maximal effect; % of control where 0% means no effect
The depositor's hits bear a star; ! = not confirmed by another sample. Only some compounds are listed: those with a hit (about 5.7% of all), similar ones and a draw of the others. Unless noted, calls come from the whole dose curve; as a rule, active = well fitted curve in the direction sought with a large enough effect; inconclusive = small, poorly fitted or top-dose-only effect, or another doubt; inactive = no such curve, though single readings can be large; an effect the other way counts as inactive or inconclusive.

Screening Cc1oc(C(C)(C)C)cc1C(=O)N1CCN(C(c2ccccc2)c2ccccc2)CC1 returned DRD3 agonist -5, D3 antag -5, GLP1R cytotox -4%, GLP-1R inv ag 7.9µM* and GLP1R ag 1%.
For COc1ccc(C(CNC(=O)c2cccc(S(=O)(=O)N3CCOCC3)c2)N2CCOCC2)cc1 (stereo not drawn) the results were DRD3 agonist 2, ClpP mod 1%, D3 antag -13, GLP1R cytotox -9%, GLP-1R inv ag 1% and GLP1R ag 0%.
For O=C(C[n+]1ccccc1Cl)c1ccccc1 the results were ClpP mod -4%.
Screening COc1ccc(CN2CCN(c3ccccn3)CC2)c(OC)c1C returned DRD3 agonist -11, ClpP mod -2%, D3 antag -56*!, GLP1R cytotox -3%, GLP-1R inv ag inconclusive and GLP1R ag -3%.
`OC(c1ccc(OCc2ccccc2)cc1)c1nnc(-c2ccccc2)o1` (stereo not drawn) gave DRD3 agonist 7, ClpP mod 14µM*, D3 antag 45, GLP1R cytotox -16%, GLP-1R inv ag -20% and GLP1R ag -8%.
COCc1cc(C)nc2sc3c(c12)NC(c1ccc(O)cc1)N(c1ccc(OC)cc1)C3=O (stereo not drawn) was read as DRD3 agonist 2, ClpP mod -9%, GLP1R cytotox 33% and GLP-1R inv ag 28%.
For CCCCNC(=O)c1c(CSc2ccccc2)noc1C(=O)NCc1ccccc1 the results were DRD3 agonist 18, ClpP mod -4%, D3 antag 5, GLP1R cytotox -33%, GLP-1R inv ag 10µM* and GLP1R ag -2%.
Screening Cc1ccc(CN2C(=O)C(CC(C)C)Nc3ncnc(N4CCN(c5ccccn5)CC4)c32)cc1 (stereo not drawn) returned DRD3 agonist -50, ClpP mod inconclusive, D3 antag -88*, GLP1R cytotox -12%, GLP-1R inv ag inconclusive and GLP1R ag 1%.
Screening Cc1c(Cl)cccc1NC(=O)Cn1cc(C(=O)C2CCCCC2)c2ccccc21 returned DRD3 agonist 14, ClpP mod 0%, GLP1R cytotox -13% and GLP-1R inv ag inconclusive.
For CCOC(=O)N1CCC(N2CCN(S(=O)(=O)c3ccc(C)cc3)CC2)CC1 the results were DRD3 agonist -3, ClpP mod 2%, D3 antag -26, GLP1R cytotox 0%, GLP-1R inv ag -10% and GLP1R ag -1%.
CCOc1ccc(Sc2cc(C(=O)NCCc3ccc(OC)c(OC)c3)c3ccccc3n2)cc1 was read as DRD3 agonist 11, ClpP mod 0%, GLP1R cytotox 4% and GLP-1R inv ag 10%.
`CCOc1cccc(/C=C/c2ccc3cccc(O)c3n2)c1O` gave DRD3 agonist 1, D3 antag -56*, GLP1R cytotox -17%, GLP-1R inv ag inconclusive and GLP1R ag inconclusive.
`COc1ccc(S(=O)(=O)N[C@H]2CC[C@H](CCNC(=O)c3ccccc3F)O[C@@H]2CO)cc1` gave DRD3 agonist 1, ClpP mod -1%, D3 antag 9, GLP1R cytotox 2% and GLP-1R inv ag 5%.
`O=C(NCCC1=CCCCC1)c1ccc2c(c1)N(Cc1ccc(F)cc1)C(=O)c1ccccc1S2(=O)=O` gave DRD3 agonist -17, ClpP mod -1%, GLP1R cytotox -16% and GLP-1R inv ag inconclusive.
For Cc1cc(C)n(-c2nc3ccccc3nc2Nc2ccc3[nH]c(=O)[nH]c3c2)n1 the results were DRD3 agonist 42*, ClpP mod 1%, D3 antag 25, GLP1R cytotox inconclusive, GLP-1R inv ag 0% and GLP1R ag -5%.
CCOc1cc(/C=C2\CN(C)C/C(=C\c3ccc(O)c(OCC)c3)C2=O)ccc1O was read as DRD3 agonist -12, ClpP mod -2%, D3 antag -52*, GLP1R cytotox inconclusive, GLP-1R inv ag inconclusive and GLP1R ag -6%.

High-throughput results deposited in PubChem BioAssay by National Center for Advancing Translational Sciences (NCATS).
